# Only some compounds are listed: those with a hit (about 0.64% of all), similar ones and a draw of the others.
# ERp5 inh – blocks human ERp5 reductase activity on insulin; inhibition, % at 9.99 µM; Q15084; actives 0.05% (n = 350,000); ERp5 insulin aggregation, absorbance 650 nm, 90 min;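 active = mean replicate inhibition above about 25%, with every replicate also reaching it, limit read from the data, passing the limit was not always enough; inconclusive = only one of those two criteria met; inactive = neither criterion met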
# PDI inh – PDI (human) enzyme inhibition; P07237; PDI insulin aggregation turbidity, A650, 90 min; inhibition, % at 10 µM; actives 0.052% (n = 350,000); AID 588391;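 active = mean inhibition across replicates of 30% or more, whatever share of single replicates reach that level; inconclusive = mean inhibition below 30% while every single replicate reaches 30%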
# Target sequence (P07237 whole entry, looked up): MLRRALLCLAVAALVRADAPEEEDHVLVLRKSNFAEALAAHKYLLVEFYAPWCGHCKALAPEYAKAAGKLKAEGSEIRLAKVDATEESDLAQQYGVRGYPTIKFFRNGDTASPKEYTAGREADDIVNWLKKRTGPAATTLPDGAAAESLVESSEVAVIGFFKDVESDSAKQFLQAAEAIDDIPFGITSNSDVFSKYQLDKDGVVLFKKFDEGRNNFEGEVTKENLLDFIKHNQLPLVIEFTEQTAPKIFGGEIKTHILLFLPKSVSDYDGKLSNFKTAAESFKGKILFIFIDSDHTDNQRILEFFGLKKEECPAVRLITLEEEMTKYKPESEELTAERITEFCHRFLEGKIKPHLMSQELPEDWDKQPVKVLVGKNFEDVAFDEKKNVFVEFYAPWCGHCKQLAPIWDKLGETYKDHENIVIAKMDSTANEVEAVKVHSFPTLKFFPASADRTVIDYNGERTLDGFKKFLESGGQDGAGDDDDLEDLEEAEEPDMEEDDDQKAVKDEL
# AI-2 QS mod – modulators of Vibrio harveyi AI-2 quorum sensing system. Vibrio harveyi JMH597 AI-2 luminescence/OD600 ratio, 9 h; active compounds read low; strain lacks LuxN and CqsS sensors; 0 = neutral-control median. activity change, % at 7.5 µM. actives 0.4% (n = 300,000); in the data active = activity change below about -75%, passing the limit was not always enough; inconclusive = no clear call, values can overlap the other calls;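 also: luminescence divided by OD600 gain over 9 h not by final OD600 alone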
# Vif inh – inhibitors of HIV Vif | AID 602346 | HEK293T cells, Vif self-association by quenched fluorescence, imaging, 24 h | inhibition, % at 7.49 µM | actives 0.35% (n = 340,000); in the data active = inhibition above about 50%, passing the limit was not always enough; inconclusive = no clear call, values can overlap the other calls; inactive = below about 31%
# PvdQ inh – P. aeruginosa PvdQ acylase inhibition. purified PvdQ acylase, fluorescence plate reader. inhibition, % at 10 µM. actives 0.063% (n = 340,000). AID 488965; in the data active = inhibition above about 30%, passing the limit was not always enough; inconclusive = no clear call, values can overlap the other calls;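 also: 0% = vehicle neutral wells and 100% = reference inhibitor wells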
# The depositor's hits bear a star; ? = inconclusive; . = no result given.
SMILES,ERp5 inh,PDI inh,AI-2 QS mod,Vif inh,PvdQ inh
O=C(CN1CCOCC1)OCCCC1CCCCC1,.,14,13,54*,-14
S=c1[nH]ccn1-c1cccc(Cl)c1Cl,3,-6,1,52*,4
Cc1cc(NC(=O)c2ccc(Br)c([N+](=O)[O-])c2)no1,2,-5,6,-2,64*
Cc1ccc(S(=O)(=O)NCc2nc(-c3ccccc3)no2)cc1,4,-10,27,-8,-1
COc1ccc(-c2nnn(-c3cc(Cl)cc(Cl)c3)c2N)cc1,1,5,18,-8,-6
COc1ccc(S(=O)(=O)Nc2ccc3c(c2)OCCO3)cc1Cl,.,-1,24,-9,-15
CNC[C@@H]1Oc2cc(C#CCC(C)C)ccc2S(=O)(=O)N([C@H](C)CO)C[C@H]1C,-1,.,.,.,.
COc1ccc(N=C2S/C(=C\c3ccc(OCC(=O)O)cc3)C(=O)N2CCc2c[nH]c3ccccc23)cc1,31*,-1,27,-4,-10
Cc1cc(NC(=O)c2cc([N+](=O)[O-])cc([N+](=O)[O-])c2C)no1,-8,7,27,-2,88*
Cc1ccc(C(=O)c2ccc([N+](=O)[O-])cc2)cc1,.,-9,13,-8,3
COc1ccccc1CNC(=O)c1ccc(Cl)c(NC2=NC3CS(=O)(=O)CC3S2)c1 (stereo not given),1,.,13,60*,9
C[C@@H]1CN([C@H](C)CO)C(=O)c2cc(Br)cnc2O[C@@H]1CN(C)CC1CC1,4,.,.,.,.
COc1ccc(N2C(=O)CC(Cc3ccccc3)C2=O)cc1 (stereo not given),.,4,6,6,-18
CCCc1nc2c(=O)n(C)c(=O)nc-2n(C)n1,85*,160*,.,3,14
COc1cc(C(C)=O)ccc1OCC(=O)NCC1(N2CCCCC2)CCCCC1,3,-2,12,51*,-14
N#CC(C(=O)NCCc1ccccc1)c1nc2ccccc2nc1N1CCOCC1 (stereo not given),.,2,40,64*,8
O=C(/C=C/c1ccc(O)cc1)c1ccc(O)cc1O,5,41*,11,-1,1
c1ccc2nc(SCc3cn4ccccc4n3)cnc2c1,0,-10,-69,2,-1
O=c1[nH]nc(-c2ccc(NCCO)c([N+](=O)[O-])c2)c2ccccc12,2,-3,24,56*,-2
C#CCOCCOCCOCCNc1nc(N2CCN(C(=O)CCCCCCCCCCNC(=O)[C@H]([C@@H](C)CC)n3cc(CCCCCN)nn3)CC2)nc(N2CCN(C(=O)CCCCCCCCCCNC(=O)[C@H](CO)n3cc(CCCCCN)nn3)CC2)n1,.,19,.,96*,-16
COc1ccc2c3c(n(C)c2c1)[C@@H](CO)N(C(=O)NC(C)C)CC31CCN(C(=O)NC(C)C)CC1,-11,.,.,.,.
C[C@H]1CN([C@@H](C)CO)C(=O)c2cccc(NC(=O)NC3CCCCC3)c2O[C@@H]1CN(C)CC1CCCCC1,2,.,.,.,.
COCCNC(=O)C[C@H]1C=C[C@H](NS(=O)(=O)c2ccc(C)cc2)[C@@H](CO)O1,-3,.,.,.,.
COCC#Cc1ccc2c(c1)O[C@H](CN(C)C(=O)Nc1ccc(OC)cc1)[C@H](C)CN([C@H](C)CO)S2(=O)=O,-1,.,.,.,.
Cc1ccc(CNC(=O)NCc2ccccc2)cc1,-2,10,-49,.,-4
SMILES,ERp5 inh,PDI inh,AI-2 QS mod,Vif inh,PvdQ inh
CN(C)C(=O)C[C@@H]1C[C@@H]2c3cc(NS(C)(=O)=O)ccc3O[C@@H]2[C@H](CO)O1,77*,.,.,.,.
CCN(CC)C1Oc2cc3c(cc2C(c2cc(OC)c(OC)c(OC)c2)C1C)OCO3 (stereo not given),-6,-2,.,55*,-1
O=C(CN(Cc1ccc(Cl)cc1)C(=O)CN1C(=O)COc2ccccc21)NC1CCCC1,-1,0,-5,-1,-4
Cc1ccc(OCc2cc(C(=O)NC(C)Cc3cccnc3)no2)cc1C (stereo not given),0,3,38,0,-10
COc1ccccc1OCCCC(=O)NCc1ccco1,-2,-4,52,59*,-31
C[C@@H](NC(=O)[C@H]1[C@H](CO)[C@H]2Cn3c(cccc3=O)[C@H]2N1CC1CC1)c1ccccc1,-3,.,.,.,.

# High-throughput results: PubChem BioAssay, Broad Institute
